# Data: the supplement of paper PMC10127200
# Where a name gives a salt, the structure may show the parent alone.
# Experiments:
# Test in all cases: Euclidean distance of Cell Painting phenotypic profile (signed KS, 77 features) to DMSO centroid (dimensionless distance); 5 or 10 uM (library dependent); higher = stronger phenotypic change vs DMSO (phenoactivity)
# Conditions in all cases: 48 h
# [1] = test system: 786-O
# Method in brief: (§1)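 Stained cells were imaged confocally at 20X with 9 fields per well, after 48 h of exposure to library compounds at 10 or 5 uM (set by library; 0.1% DMSO final). The cells were five cancer lines and a healthy fibroblast line. From the images, Harmony extracted 77 features, each expressed as a signed Kolmogorov-Smirnov statistic relative to same-plate vehicle wells. Phenoactivity is measured as Euclidean distance to the median vehicle profile, using plate-position-corrected, correlation-weighted profiles averaged across replicates at the top dose.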
# [2] = test system: A549
# Method in brief: as §1
# [3] = test system: DU145
# Method in brief: as §1
# [4] = test system: FB
# Method in brief: as §1
# [5] = test system: HEPG2
# Method in brief: as §1
# [6] = test system: OVCAR4
# Method in brief: as §1
SMILES,Euclidean distance [1],Euclidean distance [2],Euclidean distance [3],Euclidean distance [4],Euclidean distance [5],Euclidean distance [6]
Cn1cc(CNCC2CCN(c3ncc(C(=O)NO)cn3)CC2)c2ccccc21,2.78,4.19,3.88,3.5,4.44,3.65
O=C(CSc1nc2c(c(=O)n1-c1ccccc1)SCC2)Nc1ccc(-c2ccccc2)cn1,1.36,1.81,1.11,0.832,1.42,0.588
CC(C)(C)NCC(O)c1cc(O)cc(O)c1 (configuration not stated) [Terbutaline Sulfate],1.21,0.707,0.835,1.27,0.547,0.825
COC1=CC(c2cc3ccccc3[nH]2)=N/C1=C\c1[nH]c(C)cc1C [Obatoclax Mesylate (GX15-070)],4.8,4.59,2.78,4.82,3.8,3.71
CCOC(=O)c1ccc(C#Cc2ccc3c(c2)C(C)(C)CCS3)nc1 [Tazarotene],1.01,1.14,0.728,2.31,0.556,1.27
CCN(CC)C(=O)N1CCN(C)CC1 [Diethylcarbamazine citrate],0.755,0.674,0.703,0.826,0.536,1.14
C[C@]12CCC(=O)C=C1CC[C@@H]1[C@@H]2[C@@H](O)C[C@@]2(C)[C@H]1CC[C@]2(O)C(=O)CO [Hydrocortisone],0.925,1.63,2.09,1.56,0.62,2.31
CN(C)CCCCC(=O)Nc1ccc(NC(=S)NC(=O)c2ccc(C(C)(C)C)cc2)cc1 [Tenovin-6],2.9,3.08,1.61,3.01,3.46,1.95
CCOC(=O)c1ccc(N)cc1 [Benzocaine hydrochloride],0.675,0.334,0.563,0.896,0.264,0.998
Clc1ccc(CCC(Cn2ccnc2)Sc2c(Cl)cccc2Cl)cc1 (configuration not stated) [Butoconazole],1.21,0.956,1.06,1.04,1.4,1.31
Clc1cccc(Cl)c1NC1=NCCN1 [Clonidine HCl],1.05,1.46,1.32,1.16,0.83,1.24
NC(=O)/C(=C/n1cnc(-c2cc(C(F)(F)F)cc(C(F)(F)F)c2)n1)c1cncnc1 [Eltanexor (KPT-8602)],2.1,3.48,2.69,4.12,2.35,3.66
COC(=O)[C@H](c1ccccc1Cl)N1CCc2sccc2C1 [Clopidogrel],2.53,2.3,2.44,2.99,1.3,2.4
COc1c(-c2ccc3cc(NS(C)(=O)=O)ccc3c2)cc(-n2ccc(=O)[nH]c2=O)cc1C(C)(C)C [Dasabuvir(ABT-333)],1.78,1.78,1.27,1.48,1.05,1.42
Cn1cc(/C=C/C(=O)c2cccc(F)c2)cc1/C=C/C(=O)NO,1.27,1.61,0.756,1.27,0.359,0.539
CC(NC(=O)c1ccccc1/N=C/c1c(O)ccc2ccccc12)c1ccccc1 (configuration not stated) [Sirtinol],0.539,0.747,0.686,0.99,2.2,0.857
CCOc1ccccc1OCCN[C@H](C)Cc1ccc(OC)c(S(N)(=O)=O)c1 [Tamsulosin],1.91,1.28,1.73,1.01,1.38,1.6
CC[C@H]1OC(=O)[C@H](C)[C@@H](O[C@H]2C[C@@](C)(OC)[C@@H](O)[C@H](C)O2)[C@H](C)[C@@H](O[C@@H]2O[C@H](C)C[C@H](N(C)C)[C@H]2O)[C@](C)(O)C[C@@H](C)C(=O)[C@H](C)[C@H]2OC(=O)O[C@@]21C [Erythromycin Cyclocarbonate],1.11,1.33,0.736,0.984,1.01,0.912
CONC(=O)c1ccccc1Nc1cc(Nc2cc(C)nn2C(C)C)ncc1Cl,1.35,1.28,1.33,2.01,0.825,1.5
C=CC(=O)Nc1cccc(Nc2nc(Nc3ccc(OCCOC)cc3)ncc2F)c1 [Spebrutinib (CC-292. AVL-292)],2.73,3.75,3.51,3.98,3.25,2.96
O=C1c2cccc(O)c2C(=O)c2c(O)cccc21 [Danthron],1.02,0.914,1.19,0.924,0.868,1.12
Nc1nc2[nH]cnc2c(=S)[nH]1 [Thioguanine],1.65,2.5,1.48,0.807,3.13,2.12
C[C@@H]1O[C@@H](OC[C@H]2O[C@@H](Oc3c(-c4ccc(O)c(O)c4)oc4cc(O)cc(O)c4c3=O)[C@H](O)[C@@H](O)[C@@H]2O)[C@H](O)[C@H](O)[C@H]1O [Rutin],1.11,0.756,0.783,0.933,0.632,0.909
CCc1cnn2c(NCc3ccc[n+]([O-])c3)cc(N3CCCC[C@H]3CCO)nc12,3.35,2.78,3.2,3.11,2.64,3.58
CNC(=O)c1ccc(-c2cnc3ncc(Cc4ccc5ncccc5c4)n3n2)cc1F,1.36,0.853,0.871,0.899,0.745,0.726
Cc1cc(/C=C/c2ccc3cc(N(C)C)ccc3[n+]2C)c(C)n1-c1ccccc1 [pyrvinium],5.7,4.29,5.05,6.77,3.9,5.35
CCCCC(=O)N(Cc1ccc(-c2ccccc2-c2nnn[nH]2)cc1)[C@H](C(=O)O)C(C)C [Valsartan],1.68,1.17,0.682,0.799,0.48,0.776
